Laboratory results as given in ChEMBL document CHEMBL3988442, “University of Dundee, Small-Polar-MMV Screening Library” (2021).
The campaign covered roughly 48,000 compounds. About 13,000 (27%) showed an effect of 50% or more. This is one part of the list.

Each compound was assayed on Wolbachia pipientis (assay: Anti-Wolbachia Cell-Based Screen). Conditions: 5 µM.
Type: functional
Design: scale not given: in the data most compounds retested in dose-response had high values

In order of falling “Percent Effect” value:
1. CC(C)(C)C(=O)N1C[C@H](c2ccsc2)[C@H]2CN(C3CCCC3)CC[C@H]21.Cl  191.9%
2. COCC(=O)N1CCN(C)C(=O)C(Cc2ccccc2-c2cccs2)C1 (stereo not given)  162.7%
3. CCC(=O)N1CCN(C)C(=O)C(Cc2ccccc2-c2cccs2)C1 (stereo not given)  157.1%
4. CN(Cc1nc2ccccc2s1)C1CCCN(c2cccnn2)C1 (stereo not given)  143.8%
5. CC(C)(C)C(=O)N1C[C@H](c2ccsc2)[C@H]2CN(C3CCCCC3)CC[C@H]21.Cl  142.3%
6. CNCc1ccc([C@@H]2CN(C(C)=O)C[C@H]2C(N)=O)cc1.Cl  129.4%
7. COCC(=O)N1CCN(C)C(=O)C(Cc2ccc(-c3cccs3)cc2)C1 (stereo not given)  126.7%
8. Cc1occc(=O)c1OCc1noc(C(=O)NCC(C)C)n1  118%
9. CN(CCCOc1ccccc1)C(=O)c1csc(-c2nnc[nH]2)n1  111.9%
10. CCOC(=O)c1nc(COc2c(C)occc2=O)no1  107.7%
11. Cc1ccc(CNC(C)(C)c2noc(C(C)(C)C)n2)o1  107.5%
12. Fc1cnc(N2CCOC3(CCN(Cc4cccs4)CC3)C2)nc1.O=C(O)C(F)(F)F.O=C(O)C(F)(F)F  104.4%
13. Cc1csc(C(C)(C)NCC(=O)N(C)Cc2ccc(C)o2)n1  102.3%
14. O=C(O)C(F)(F)F.O=C1COC2(CCN(Cc3cccs3)CC2)CN1c1ccsc1  102.1%
15. O=C(O)C(F)(F)F.O=C1COC2(CCN(Cc3cccs3)CC2)CN1c1cncnc1  100.5%
16. CNCc1ccc([C@@H]2CN(C(C)=O)C[C@H]2C(=O)N(C)C)cc1.Cl  99.26%
17. CNC(=O)c1nc(COc2c(C)occc2=O)no1  98.73%
18. COCCN(Cc1ccccc1)C(=O)c1csc(-c2nnc[nH]2)n1  98.7%
19. O=C(O)C(F)(F)F.O=C(O)C(F)(F)F.O=C1COC2(CCN(Cc3cccs3)CC2)CN1c1cccnc1  97.28%
20. COCCc1noc(Cn2c(=O)[nH]c3ccccc32)n1  95.59%
21. COCc1noc(Cn2c(C3CC3)nc3ccccc32)n1  95.56%
22. COc1cccc(CN(C)C(=O)c2csc(-c3nnc[nH]3)n2)c1  94.98%
23. Cc1ccc(CN(C)C(=O)CNC(C)(C)c2noc(C(C)(C)C)n2)o1  94%
24. COCc1noc(Cn2c(=O)[nH]c3ccccc32)n1  93.82%
25. Cc1cccc(CN2CCC3(CC2)CN(c2cccnc2)C(=O)CO3)n1.O=C(O)C(F)(F)F.O=C(O)C(F)(F)F  90.31%
26. Cc1nc(CN(C)C2CCCN(c3cccnn3)C2)nc2ccccc12 (stereo not given)  87.46%
27. Cc1occc(=O)c1OCc1noc(C(=O)NC(C)C)n1  81.24%
28. CN(c1ncnc2ccccc12)C1CCCN(c2cccnn2)C1 (stereo not given)  80.98%
29. CNCc1ccc([C@@H]2CN(C)C[C@H]2C(N)=O)cc1.Cl  68.94%
30. Cn1nccc1C(=O)NC(C)(C)c1noc(C(C)(C)C)n1  27.22%
31. COC(=O)N1CCC(NC(=O)N2CCCC2c2ccsc2)CC1 (stereo not given)  22.17%
32. CN(c1ncnc2sccc12)C1CCCN(c2cccnn2)C1 (stereo not given)  17%
33. Cc1cnc(N2CCC3(CC2)CN(c2ccsc2)C(=O)CO3)nc1.O=C(O)C(F)(F)F  15.19%
34. COc1ccc(C(C)N2CCC(C(=O)N(C)C)CC2)cc1Cl (stereo not given)  13.21%
35. Cn1cc(N2CC3(CCN(Cc4cccs4)CC3)OCC2=O)cn1.O=C(O)C(F)(F)F  13.04%
36. CC(C)(C)NC(=O)CNC(=O)CCc1ccccc1Br  12.72%
37. Cl.NC(=O)c1ccc(CNC2CC2)cc1  11.53%
38. CN(Cc1nc(N)c2ccccc2n1)C1CCCN(c2cccnn2)C1 (stereo not given)  10.49%
39. CNc1nc(CNC(=O)Nc2ccc(OC)cc2C)cs1  10.14%
40. CSCC(CCO)NC(=O)Nc1cc(Br)ccc1C (stereo not given)  9.066%
41. CN(CCc1nc2cc(Cl)ccc2[nH]1)C(=O)c1ncn[nH]1  8.261%
42. Fc1cnc(N2CCCC3(CN(Cc4ccccc4)CCO3)C2)nc1.O=C(O)C(F)(F)F (stereo not given)  8.099%
43. Cc1nc(CN(C)CC2CCCN2c2cccnn2)nc2ccccc12 (stereo not given)  6.947%
44. COCc1nc(C(=O)N(Cc2ccccc2)CC(C)C(=O)O)cs1 (stereo not given)  6.809%
45. COc1ccccc1C(C)(C)NCc1ccc(C)o1  6.664%
46. CC(C)(C)C(=O)N1C[C@H](c2ccsc2)[C@H]2CN(Cc3cccs3)CC[C@H]21.Cl  6.375%
47. CCCn1cc(C(=O)N(C)Cc2nc(-c3ccccn3)no2)c(C)n1  4.948%
48. Cc1nn(C)c(C)c1OCC(=O)NCC(O)c1ccsc1 (stereo not given)  4.904%
49. COc1c(C)cnc(CN(C)C(=O)Nc2ccc3c(c2)CCO3)c1C  3.992%
50. Cc1nc2ccccc2nc1CN(C)C1CCCN(c2cccnn2)C1 (stereo not given)  3.642%
51. CN(Cc1ncc(-c2ccccc2)o1)C1CCCN(c2cccnn2)C1 (stereo not given)  2.582%
52. Cc1nc(-c2nnc[nH]2)sc1C(=O)N(Cc1cccnc1)C1CC1  1.946%
53. Cc1nc(C)n(CC2CCCN2CC(=O)N(C)Cc2ccc(C)o2)n1 (stereo not given)  1.913%
54. COCc1noc(Cn2ccc3ncccc3c2=O)n1  1.423%
55. COC(=O)CS(=O)(=O)CCC(=O)N1CCCC1c1ccsc1 (stereo not given)  0.3686%
56. CN(C)C(=O)c1ccc(CNC(=O)NCCN(C)C2CCCC2)cc1  0.2327%
57. Cc1csc(CN(C)CCOc2ccccc2)n1  -0.03273%
58. CCCN1C[C@H]2CC[C@@H]1CN(C(=O)c1ccc(N(C)CCO)cc1)C2  -0.2946%
59. CS(=O)(=O)c1ccc(CNC(=O)N2CCC(C(N)=O)C2)cc1 (stereo not given)  -0.5949%
60. COc1cccc(-n2cc(CN(C)C(=O)c3cc[nH]n3)cn2)c1  -0.6043%
61. Cc1occc1C(=O)NCC(O)c1ccc(Cl)s1 (stereo not given)  -1.514%
62. CCO[C@@H]1CCN(C(=O)c2cnc(C)cn2)[C@@H]1Cc1cnn(C)c1  -1.532%
63. Cc1nc(C)n(CC2CN(CCOCC(F)(F)F)CCO2)n1 (stereo not given)  -2.106%
64. COCc1noc(Cn2ncn3cccc3c2=O)n1  -2.273%
65. CC(=O)N1CC(=O)N(c2cccnc2)CC12CCN(Cc1nccs1)C2.O=C(O)C(F)(F)F.O=C(O)C(F)(F)F (stereo not given)  -2.554%
66. Cc1csc(C(C)(C)NCCNS(C)(=O)=O)n1  -2.878%
67. Cc1ccccc1CNC(=O)N1C[C@H]2C[C@H](C(=O)N(C)C)[C@@H](C1)O2  -3.016%
68. COCC(=O)N1CCN(C(=O)c2cccs2)[C@@H](C(=O)OC)C1  -3.923%
69. COCCc1noc(CN2CC(C)(c3ccccc3)CCC2=O)n1 (stereo not given)  -4.269%
70. Oc1ccccc1CN1CCC(n2cc(-c3ccc(F)cc3)nn2)CC1  -4.662%
71. CCC(=O)N1CSCC1C(=O)Nc1ccccc1-c1cccs1 (stereo not given)  -5.499%
72. Cc1occc1C(=O)NCc1ccc(N2CCCC(C(N)=O)C2)cc1 (stereo not given)  -5.63%
73. CCC(=O)N1CCN(C(=O)Nc2ccccc2-c2cccs2)CC1  -6.486%
74. CCC(C)(NCC(=O)N(c1ccccc1)C(C)C)c1nc(C)cs1 (stereo not given)  -6.604%
75. CS(=O)(=O)c1ccccc1N[C@@H]1c2ccccc2C[C@@H]1O  -8.17%
76. Cc1cccnc1C(NC(=O)CNC(=O)c1ccoc1C)C(C)C (stereo not given)  -9.405%
77. COc1ccc(C2(C(=O)NCc3c(C)ncc4c3CCNC4)CC2)cc1  -10.04%
78. CNS(=O)(=O)c1cc(C(=O)N(C)Cc2sccc2C)c(C)o1  -10.4%
79. Fc1cnc(N2CCOC3(CCN(Cc4ccsc4)CC3)C2)nc1.O=C(O)C(F)(F)F.O=C(O)C(F)(F)F  -10.48%
80. CNC(=O)c1nc(Cn2ncc3ccccc3c2=O)no1  -11.19%
81. Cc1c(I)cccc1C(=O)NCc1nnc[nH]1  -11.57%
82. COCc1noc(CN2CC(=O)N(C)c3ccccc3C2=O)n1  -11.96%
83. O=C(O)C(F)(F)F.O=C1COC2(CCN(Cc3cccs3)CC2)CN1c1ccccc1  -12.07%
84. CCCc1nc(C(=O)N(C)Cc2cnn(-c3cccc(OC)c3)c2)cs1  -14.16%
85. CCOc1ccc(CC(CNC(=O)c2ccoc2C)C(N)=O)cc1 (stereo not given)  -14.81%
86. CN(CCCc1ccccc1)C(=O)CCc1nc(-c2nnc[nH]2)no1  -15.35%
87. O=C(Nc1ccccc1-c1cccs1)N1CCN(CC(F)F)CC1  -15.51%
88. COc1ccc(Cc2ncc3c(n2)CN(C(=O)CN(C)C)C3)cc1  -15.7%
89. COC(=O)NCC(=O)N(C)CC1Cc2ccccc2CN1C (stereo not given)  -16.07%
90. COCc1noc(Cn2ccc3ccccc3c2=O)n1  -17.57%
91. COCCN1CCC2(CCCN(C(=O)c3cncn3C)C2)CC1.O=C(O)C(F)(F)F  -17.89%
92. CNC(=O)c1ccc(OC)c(NCc2noc(-c3ccsc3)n2)c1  -18.11%
93. Cc1ccc(SCCCNC(=O)c2cn([C@H]3CC[C@@H](N)CC3)nn2)cc1  -20.01%
94. CN(c1ncnc2c1cnn2C)C1CCCN(c2cccnn2)C1 (stereo not given)  -20.96%
95. Cn1ccnc1CN1CCC2(CC1)CN(c1cncnc1)C(=O)CO2.O=C(O)C(F)(F)F  -21.12%
96. COCCc1noc(Cn2ccc3ccccc3c2=O)n1  -26.03%
97. Cc1sc(Br)cc1S(=O)(=O)NCc1ccccn1  -26.2%
98. Cc1nc2c(NCC(C)N(C)c3ccccc3)ncnc2o1 (stereo not given)  -36.58%
99. CCc1nc(COc2ccc(N(C)C(C)=O)cc2)no1  -47.78%
100. Cc1cnn(C2CN(CC(=O)N(C)Cc3ccc(C)o3)C2)c1  -130.6%
